# Results filed as inconclusive are left out. The source made the active and inactive calls. Unless noted, calls follow the shape of the dose curve; as a rule, active = well fitted curve in the direction sought with a large enough effect; inconclusive = small, poorly fitted or top-dose-only effect, or another doubt; inactive = no such curve, though single readings can be large; an effect the other way counts as inactive or inconclusive.
# How the values were obtained:
# [1] = molecular target: Lysosomal acid glucosylceramidase (Homo sapiens) (UniProt P04062); assay: Glucocerebrosidase-p2 (AID 348; in the data active = potency below about 10 µM; also: potency is read from the fitted curve at half-maximal effect); details: purified GBA, blue fluorogenic substrate, 40 min
# Chain of Lysosomal acid glucosylceramidase (Homo sapiens) (P04062 whole entry, looked up): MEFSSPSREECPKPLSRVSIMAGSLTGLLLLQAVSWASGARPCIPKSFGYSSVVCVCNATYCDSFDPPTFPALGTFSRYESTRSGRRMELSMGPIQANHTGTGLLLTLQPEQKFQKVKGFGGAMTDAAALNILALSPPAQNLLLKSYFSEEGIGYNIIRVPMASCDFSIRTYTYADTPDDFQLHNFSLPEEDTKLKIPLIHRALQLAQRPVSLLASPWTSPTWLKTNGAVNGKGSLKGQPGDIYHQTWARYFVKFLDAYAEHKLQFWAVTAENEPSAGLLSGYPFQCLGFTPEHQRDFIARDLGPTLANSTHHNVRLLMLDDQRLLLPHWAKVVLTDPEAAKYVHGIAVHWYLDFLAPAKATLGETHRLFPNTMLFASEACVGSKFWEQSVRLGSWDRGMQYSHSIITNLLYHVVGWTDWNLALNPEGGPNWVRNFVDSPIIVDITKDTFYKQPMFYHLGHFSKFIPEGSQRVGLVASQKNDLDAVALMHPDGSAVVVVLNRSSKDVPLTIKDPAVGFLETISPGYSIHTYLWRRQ
# Outline: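 Compounds titrated from 0.6 nM upwards against 0.2 nM enzyme in pH 5.9 citric acid/KH2PO4, taurocholate, tween-20; blue fluorogenic substrate 80 uM, 40 min room temperature, stopped and read Ex 365/Em 440 for AC50.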
# [2] = AP1 Signaling Pathway (AID 357; active = well fitted curve in either direction with a large enough effect, not every such curve was filed as active;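 also: ME-180 reporter cells stimulated with EGF at its EC50 level; % is scaled to controls: 0 for no effect and ±100 for the full control effect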); details: ME-180 AP-1-bla reporter, EGF-induced, beta-lactamase ratio, 5 h; at 7.69 µM (top of the series) unless noted
# Outline: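 Cells are seeded overnight, exposed to compound titrations and an EC50 level of EGF for 5 hours at 37 °C, then loaded with CCF4 dye for 2.5 hours. Beta-lactamase activity under the AP-1 element is read as a blue/green ratio.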
# [3] = molecular target: Glucocorticoid receptor (Homo sapiens) (UniProt P04150); assay: GR-GFP Redistribution (AID 450;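 active = compounds whose dose series gives a full or clear partial fitted curve of increased nuclear translocation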; also: potency is read from the fitted curve at half-maximal effect); details: U2OS GR-GFP nuclear translocation, laser cytometry, 2 h
# Chain of Glucocorticoid receptor (Homo sapiens) (P04150 whole entry, looked up, the tested form may be a part): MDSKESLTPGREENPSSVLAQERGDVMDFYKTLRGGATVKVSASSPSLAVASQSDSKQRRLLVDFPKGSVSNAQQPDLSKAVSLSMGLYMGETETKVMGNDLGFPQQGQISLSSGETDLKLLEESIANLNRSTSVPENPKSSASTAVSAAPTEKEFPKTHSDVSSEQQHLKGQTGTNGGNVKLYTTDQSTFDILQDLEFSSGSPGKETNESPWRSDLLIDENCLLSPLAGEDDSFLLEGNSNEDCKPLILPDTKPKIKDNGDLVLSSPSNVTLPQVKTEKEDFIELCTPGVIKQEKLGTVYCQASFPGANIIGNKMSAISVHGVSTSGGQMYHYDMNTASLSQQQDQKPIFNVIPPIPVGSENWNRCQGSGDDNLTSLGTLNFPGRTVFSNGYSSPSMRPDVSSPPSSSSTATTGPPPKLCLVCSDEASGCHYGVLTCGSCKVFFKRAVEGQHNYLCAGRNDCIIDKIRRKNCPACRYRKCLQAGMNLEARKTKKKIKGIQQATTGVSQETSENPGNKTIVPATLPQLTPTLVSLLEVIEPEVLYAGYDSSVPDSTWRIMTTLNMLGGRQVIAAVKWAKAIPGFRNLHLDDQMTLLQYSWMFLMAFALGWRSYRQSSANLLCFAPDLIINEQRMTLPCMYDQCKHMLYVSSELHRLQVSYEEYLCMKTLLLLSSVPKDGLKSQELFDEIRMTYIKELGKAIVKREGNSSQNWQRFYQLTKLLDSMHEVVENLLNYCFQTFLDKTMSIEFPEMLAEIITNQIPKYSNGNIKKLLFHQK
# [4] = molecular target: Glucocorticoid receptor (Homo sapiens) (UniProt P04150); assay: GR-EFC Redistribution (AID 451; calls by dose curve; also: potency is read from the fitted curve at half-maximal effect); details: CHO-K1 GR-EFC translocation, beta-gal luminescence, 2 h
# Outline: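 Translocation of GR-ED fusion to nuclear EA restores b-gal, read by luminescence after 1 h room-temperature detection. Engineered CHO-K1 biosensor cells, 1,000/well, exposed 2 h at 37 C to titrations up to 46 uM final.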
# [5] = molecular target: Mitogen-activated protein kinase 10 (Mus musculus) (UniProt Q61831); assay: JNK3 AlphaScreen Assay (AID 530; active = well fitted curve in either direction with a large enough effect, not every such curve was filed as active;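 also: kinase came from lysate of stimulated human HepG2 cells; signal reports phosphorylation of biotinylated GST-cJun 1-79 at Ser73 with 10 µM ATP; % is scaled to controls: 0 for no effect and ±100 for the full control effect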); details: JNK3 lysate, c-Jun phosphorylation; series mostly up to 57.1 µM
# Outline: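 Room-temperature AlphaScreen kinase assay; pre-activated HepG2 lysate as JNK3 source, biotin-GST-cJun(1-79) substrate, 10 uM ATP, compound 15 min preincubation.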
# [6] = qHTS Assay for Lipid Storage Modulators (AID 1519; calls by dose curve; also: potency is read from the fitted curve at half-maximal effect); details: Drosophila S3 cells, BODIPY lipid droplet/cell ratio, laser cytometry, cells loaded with oleic acid; for activity change, negative = inhibition: at 57.5 µM (top of the series)
# Outline: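 Cells seeded at 5,000 per well were treated with compounds over a concentration series and loaded with oleic acid (400 uM, as added). Lipid droplet fluorescence (488 nm excitation, 500-530 nm channel) was read by laser-scanning cytometry and normalized to 20 uM Triacsin C.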
# [7] = molecular target: Dual specificity protein kinase CLK4 (Homo sapiens) (UniProt Q9HAZ1); assay: qHTS Assay for Inhibitors of CDC-like Kinase 4 (ADP-Glo Assay) (AID 1771); details: recombinant CLK4, ADP-Glo luminescence; series mostly up to 80 µM; also: % is scaled to controls: 0 for no effect and ±100 for the full control effect; nearly all actives have a fitted effect of over 70% in size
# Chain of Dual specificity protein kinase CLK4 (Homo sapiens) (Q9HAZ1 whole entry, looked up): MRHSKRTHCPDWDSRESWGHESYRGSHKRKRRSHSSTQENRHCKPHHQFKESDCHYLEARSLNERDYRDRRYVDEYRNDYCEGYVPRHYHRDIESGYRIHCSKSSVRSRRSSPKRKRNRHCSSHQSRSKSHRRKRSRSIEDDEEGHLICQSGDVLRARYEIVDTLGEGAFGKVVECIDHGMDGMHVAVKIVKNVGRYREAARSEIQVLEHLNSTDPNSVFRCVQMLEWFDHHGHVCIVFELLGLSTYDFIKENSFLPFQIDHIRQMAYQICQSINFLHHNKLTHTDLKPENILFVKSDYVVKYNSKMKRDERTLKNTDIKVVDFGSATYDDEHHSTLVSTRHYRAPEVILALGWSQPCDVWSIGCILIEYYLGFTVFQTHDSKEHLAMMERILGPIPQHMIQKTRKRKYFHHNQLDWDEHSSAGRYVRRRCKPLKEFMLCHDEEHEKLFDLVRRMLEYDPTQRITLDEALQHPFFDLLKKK
# Outline: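 Kinase reaction: Clk4 at 25 nM, RS repeat peptide substrate at 100 uM, ATP at 1 uM, 1 hr, room temperature. Product ADP detected as luciferase signal via ADP-Glo.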
# [8] = molecular target: Ubiquitin carboxyl-terminal hydrolase 1 (Homo sapiens) (UniProt O94782); assay: Inhibitors of USP1/UAF1: Pilot qHTS (AID 504865); details: purified USP1/UAF1, Ub-rhodamine cleavage fluorescence; series mostly up to 54.9 µM;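 also: rhodamine fluorescence freed from ubiquitin-rhodamine substrate followed over time; top concentration of the series differs between compounds; % is scaled to controls: 0 for no effect and ±100 for the full control effect; nearly all actives have a fitted effect of over 35% in size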
# Chain of Ubiquitin carboxyl-terminal hydrolase 1 (Homo sapiens) (O94782 whole entry, looked up): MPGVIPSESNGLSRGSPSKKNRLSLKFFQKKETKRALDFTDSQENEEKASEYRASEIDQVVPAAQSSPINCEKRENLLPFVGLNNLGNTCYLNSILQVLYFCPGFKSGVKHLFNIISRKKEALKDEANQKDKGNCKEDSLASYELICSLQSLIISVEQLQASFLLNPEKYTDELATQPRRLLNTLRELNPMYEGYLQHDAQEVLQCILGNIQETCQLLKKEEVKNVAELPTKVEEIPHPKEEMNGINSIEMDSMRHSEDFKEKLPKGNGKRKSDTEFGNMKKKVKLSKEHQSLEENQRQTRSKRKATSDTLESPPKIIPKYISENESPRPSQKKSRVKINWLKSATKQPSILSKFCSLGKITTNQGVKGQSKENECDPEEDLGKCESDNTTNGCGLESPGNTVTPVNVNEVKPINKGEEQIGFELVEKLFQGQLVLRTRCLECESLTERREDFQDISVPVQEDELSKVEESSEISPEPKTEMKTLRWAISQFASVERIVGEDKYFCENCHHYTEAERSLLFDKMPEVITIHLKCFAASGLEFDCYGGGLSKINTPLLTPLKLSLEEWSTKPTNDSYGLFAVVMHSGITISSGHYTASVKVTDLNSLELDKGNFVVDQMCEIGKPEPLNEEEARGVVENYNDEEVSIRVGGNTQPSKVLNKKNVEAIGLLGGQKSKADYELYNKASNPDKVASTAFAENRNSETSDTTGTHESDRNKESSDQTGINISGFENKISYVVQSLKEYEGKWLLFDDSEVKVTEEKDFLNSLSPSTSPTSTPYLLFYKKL
# Outline: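 In 50mM HEPES pH 7.8 containing 0.5mM EDTA, 1mM TCEP, 0.1 mg/ml BSA and 0.01% Tween-20, 1nM USP1/UAF1 is exposed to compound for 15 min, then Ub-Rho (150nM final) is added and fluorescence is read over time.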
# [9] = Primary qHTS for small molecule stabilizers of the endoplasmic reticulum resident proteome: Secreted ER Calcium Modulated Protein (SERCaMP) assay (AID 1508630); details: SH-SY5Y GLuc-SERCaMP (Gaussia luciferase released on ER calcium loss) secretion, thapsigargin, luminescence; series mostly up to 38.4 µM; also: % is scaled to controls: 0 for no effect and ±100 for the full control effect
# Outline: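 GLuc-SERCaMP-expressing SH-SY5Y cells, pretreated 16 h with compound, are challenged with thapsigargin to empty ER calcium stores; after 4 h, coelenterazine is added directly to the medium and luminescence is imaged.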
# [10] = NFAT Signaling Pathway (AID 444; active = well fitted curve in either direction with a large enough effect, not every such curve was filed as active;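 also: carbachol stimulus at about its EC50 of 1 µM final; % is scaled to controls: 0 for no effect and ±100 for the full control effect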); details: Jurkat NFAT-bla M1, carbachol, beta-lactamase ratio, 5 h; at 7.69 µM (top of the series) unless noted
# Outline: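 Read-out: CCF4 FRET ratio (460 nm/530 nm) after 1 h RT dye loading, used for %activity and AC50 from titration series. Cells: Jurkat NFAT-β-lactamase/M1 line, treated with compound plus 1 uM carbachol for 5 h, 37 °C.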
# [11] = Stat Signaling Pathway (AID 446; active = well fitted curve in either direction with a large enough effect, not every such curve was filed as active); details: ME-180 SIE beta-lactamase reporter, IL-6 stimulated, 5 h; at 7.69 µM (top of the series) unless noted
# Outline: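 Reporter line: ME-180 cervical carcinoma, SIE-beta-lactamase. Treatment: compound with 40 pM IL-6, 5 hrs, 37 C, in low-serum OPTI-MEM with 10 mM HEPES pH 7.3. Detection: 460/530 nm fluorescence.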
# [12] = molecular target: 3',5'-cyclic-AMP phosphodiesterase 4B (Homo sapiens) (UniProt Q07343); assay: qHTS Assay for Inhibitors of PDE-IV (AID 607; active = well fitted activation curve with a large enough effect in the main read-out, with a control signal flat, not every such curve was filed as active; also: % of control where 0% means no effect); details: HEK293 ACTOne CNG channel cells, membrane potential fluorescence; series mostly up to 22.9 µM
# Chain of 3',5'-cyclic-AMP phosphodiesterase 4B (Homo sapiens) (Q07343 whole entry, looked up): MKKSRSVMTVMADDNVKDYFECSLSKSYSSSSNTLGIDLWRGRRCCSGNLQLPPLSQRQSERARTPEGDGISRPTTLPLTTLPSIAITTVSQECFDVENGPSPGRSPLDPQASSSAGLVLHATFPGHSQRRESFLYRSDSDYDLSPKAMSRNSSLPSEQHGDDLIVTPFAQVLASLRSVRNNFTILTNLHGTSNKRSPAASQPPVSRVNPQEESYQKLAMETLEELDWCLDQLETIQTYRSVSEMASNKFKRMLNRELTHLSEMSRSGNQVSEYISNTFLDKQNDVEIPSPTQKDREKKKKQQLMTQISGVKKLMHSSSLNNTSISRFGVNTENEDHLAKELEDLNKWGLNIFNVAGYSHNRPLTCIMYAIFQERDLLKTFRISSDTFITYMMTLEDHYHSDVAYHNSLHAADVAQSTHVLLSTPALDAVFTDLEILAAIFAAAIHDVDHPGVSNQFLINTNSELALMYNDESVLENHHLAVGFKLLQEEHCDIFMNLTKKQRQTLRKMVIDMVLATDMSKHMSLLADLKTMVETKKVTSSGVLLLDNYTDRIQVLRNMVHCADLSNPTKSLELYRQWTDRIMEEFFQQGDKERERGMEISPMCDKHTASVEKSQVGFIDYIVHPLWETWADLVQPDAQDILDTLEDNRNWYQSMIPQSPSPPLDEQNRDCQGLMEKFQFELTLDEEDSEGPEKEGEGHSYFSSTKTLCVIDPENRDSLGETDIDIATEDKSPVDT
# Outline: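 Cell-based read-out of cAMP via a modified cyclic nucleotide-gated channel and membrane potential dye (535/590 nm) in HEK293 cells expressing PDE4 endogenously. Compounds tested up to 22.9 uM final; 100 uM RO 20-1724 reference.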
# [13] = molecular target: Dual specificity protein kinase CLK4 (Homo sapiens) (UniProt Q9HAZ1); assay: qHTS Assay for Inhibitors of CDC-like Kinase 4 (ADP-FP Assay) (AID 1795); details: Transcreener ADP fluorescence polarization; series mostly up to 50 µM; also: nearly all actives have a fitted effect of over 60% in size; also: potency is read from the fitted curve at half-maximal effect
# Outline: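 Clk4 6.25 nM; RS peptide 100 uM; ATP 1 uM; 25 mM Tris pH 7.5, 10 mM MgCl2; 1 h reaction. ADP detected via antibody/orange tracer FP displacement; TG003 positive control.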
# [14] = molecular target: Cytochrome P450 1A2 (Homo sapiens) (UniProt P05177); assay: p450-cyp1a2 (AID 410; calls by dose curve; also: potency is read from the fitted curve at half-maximal effect); details: recombinant CYP1A2, luciferin-ME demethylation, luminescence; series mostly up to 57 µM
# Chain of Cytochrome P450 1A2 (Homo sapiens) (P05177 whole entry, looked up): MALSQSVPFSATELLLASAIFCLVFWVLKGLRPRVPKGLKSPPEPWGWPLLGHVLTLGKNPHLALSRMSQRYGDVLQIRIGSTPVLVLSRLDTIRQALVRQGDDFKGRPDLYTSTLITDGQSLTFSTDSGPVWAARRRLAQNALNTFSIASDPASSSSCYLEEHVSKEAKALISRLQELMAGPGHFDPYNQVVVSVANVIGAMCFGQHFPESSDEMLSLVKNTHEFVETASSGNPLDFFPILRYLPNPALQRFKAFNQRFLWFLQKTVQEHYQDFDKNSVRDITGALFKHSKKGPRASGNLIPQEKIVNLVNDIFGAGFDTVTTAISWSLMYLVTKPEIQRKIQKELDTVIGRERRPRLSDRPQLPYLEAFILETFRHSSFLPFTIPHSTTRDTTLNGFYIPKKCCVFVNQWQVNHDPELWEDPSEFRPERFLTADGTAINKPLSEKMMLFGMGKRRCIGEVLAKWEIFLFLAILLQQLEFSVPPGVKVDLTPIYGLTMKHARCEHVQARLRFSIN
# Outline: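 Inhibition was calculated relative to 57 uM furafylline (full inhibition). The reaction used human CYP1A2 at 20nM with Luciferin-ME at its Km, 100uM, driven by an NADPH-regenerating system for 60 min at room temperature.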
# [15] = molecular target: Cytochrome P450 3A4 (Homo sapiens) (UniProt P08684); assay: qHTS Assay for Activators of Cytochrome P450 3A4 (AID 885); details: recombinant CYP3A4, Luciferin-PPXE luminescence, 60 min; series mostly up to 57.1 µM; also: nearly all actives have a fitted effect of over 65% in size
# Chain of Cytochrome P450 3A4 (Homo sapiens) (P08684 whole entry, looked up): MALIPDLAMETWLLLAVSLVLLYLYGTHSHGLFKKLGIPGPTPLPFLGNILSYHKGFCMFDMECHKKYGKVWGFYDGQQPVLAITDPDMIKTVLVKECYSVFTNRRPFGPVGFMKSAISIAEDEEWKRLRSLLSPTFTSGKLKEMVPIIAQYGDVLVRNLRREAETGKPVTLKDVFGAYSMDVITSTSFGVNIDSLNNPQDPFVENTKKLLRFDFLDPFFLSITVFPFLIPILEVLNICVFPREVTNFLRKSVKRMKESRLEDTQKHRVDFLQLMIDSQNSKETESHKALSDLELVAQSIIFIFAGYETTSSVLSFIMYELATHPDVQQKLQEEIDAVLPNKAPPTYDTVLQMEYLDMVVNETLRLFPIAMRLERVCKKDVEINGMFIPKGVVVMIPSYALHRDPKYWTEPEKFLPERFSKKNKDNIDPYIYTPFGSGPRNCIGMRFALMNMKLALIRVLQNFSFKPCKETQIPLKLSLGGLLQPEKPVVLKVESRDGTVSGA
# Outline: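 Signal was normalized against complete inhibition by 57 uM ketoconazole. The reaction used 20nM CYP3A4 with 25uM Luciferin-PPXE, 10-min compound preincubation and a 60-min NADPH-supported step at RT.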
# [16] = qHTS Assay for Identification of Small Molecule Agonists for Hypoxia Response Element Signaling Pathway (AID 914; active = well fitted activation curve with a large enough effect in the signal ratio, with a control signal flat, not every such curve was filed as active; the % refers to the signal ratio; also: potency is read from the fitted curve at half-maximal effect); details: ME-180 (cervical carcinoma) HRE-bla reporter, beta-lactamase ratio, CoCl2, 17 h; activation: stronger effect = higher value
# Outline: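 Compounds in a titration series were added to ME-180 reporter cells alongside an EC50 level of CoCl2. After 17 hours, beta-lactamase activity was read as the 460nm/530nm emission ratio of CCF4, giving AC50 values.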
# [17] = molecular target: Cytochrome P450 3A4 (Homo sapiens) (UniProt P08684); assay: qHTS Assay for Inhibitors and Substrates of Cytochrome P450 3A4 (AID 884); details: recombinant CYP3A4, Luciferin-PPXE luminescence; series mostly up to 57.1 µM; also: potency is read from the fitted curve at half-maximal effect; nearly all actives have a fitted effect of over 50% in size
# Outline: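 20 nM human CYP3A4 with 25 uM Luciferin-PPXE (at KM) in 200 mM KPO4, preincubated 10 min with compound; NADPH regeneration started a 60 min RT reaction. Luciferin detected by luminescence, normalized to 57 uM ketoconazole as full inhibition.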
# [18] = molecular target: Cytochrome P450 2C19 (Homo sapiens) (UniProt P33261); assay: qHTS Assay for Inhibitors and Substrates of Cytochrome P450 2C19 (AID 899); details: recombinant CYP2C19, luciferin-H EGE luminescence; series mostly up to 57.1 µM; also: potency is read from the fitted curve at half-maximal effect; nearly all actives have a fitted effect of over 60% in size
# Chain of Cytochrome P450 2C19 (Homo sapiens) (P33261 whole entry, looked up): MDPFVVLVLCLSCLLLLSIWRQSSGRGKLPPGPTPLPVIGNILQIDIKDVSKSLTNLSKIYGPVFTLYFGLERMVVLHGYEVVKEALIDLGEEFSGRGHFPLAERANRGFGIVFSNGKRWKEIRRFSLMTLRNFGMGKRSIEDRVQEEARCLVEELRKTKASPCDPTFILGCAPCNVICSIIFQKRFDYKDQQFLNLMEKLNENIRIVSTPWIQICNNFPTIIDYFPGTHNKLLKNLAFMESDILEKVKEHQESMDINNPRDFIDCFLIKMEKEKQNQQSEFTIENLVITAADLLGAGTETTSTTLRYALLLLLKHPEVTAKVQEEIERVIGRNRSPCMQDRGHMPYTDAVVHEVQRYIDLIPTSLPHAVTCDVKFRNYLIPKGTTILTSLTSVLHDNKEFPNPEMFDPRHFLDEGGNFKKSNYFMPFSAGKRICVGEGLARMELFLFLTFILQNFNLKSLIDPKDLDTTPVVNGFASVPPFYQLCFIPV
# Outline: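 Reactions contain 5nM enzyme, 10uM Luciferin-H EGE (KM) and 50mM KPO4; compound preincubates 10 min at 37C, NADPH regeneration starts turnover for 60 min. Luminescence after detection reagent gives activity.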
# [19] = measured here: cell count channel max response
# [20] = measured here: lipid channel max response
smiles,measurement,setting,value
COc1ccc(-c2nc3cnc(Nc4ccccc4)nc3n(C[C@H]3CCCO3)c2=O)cc1,Potency,[1],> 11.4 µM (inactive)
same,"activity change, negative = inhibition",[2],26.1% (inactive)
same,Potency,[3],> 9.22 µM (inactive)
same,Potency,[4],> 46 µM (inactive)
same,outcome,[5],inactive
same,Potency,[6],11.2 µM (active)
same,max response,[6]; [19],2.79%
same,max response,[6]; [20],-87.2%
same,Potency,[7],inactive
same,Potency,[8],inactive
same,Potency,[9],inactive
COCCn1c(=O)c(-c2cn(C)c3ccccc23)nc2cnc(Oc3cccc(Cl)c3)nc21,Potency,[1],> 11.4 µM (inactive)
same,"activity change, negative = inhibition",[2],-7.97% (inactive)
same,"activity change, negative = inhibition",[10],5.68% (inactive)
same,"activity, negative = inhibition",[11],3.06% (inactive)
same,Potency,[3],> 9.22 µM (inactive)
same,Potency,[4],> 46 µM (inactive)
same,Potency,[12],inactive
same,"activity change, negative = inhibition",[6],-4.01% (inactive)
same,max response,[6]; [19],23.7%
same,max response,[6]; [20],16.7%
same,Potency,[7],inactive
same,Potency,[13],inactive
same,Potency,[8],inactive
same,Potency,[9],inactive
O=c1c(-c2ccc(F)c(F)c2)nc2cncnc2n1C1CC1,"activity change, negative = inhibition",[2],3.77% (inactive)
same,Potency,[14],0.1 µM (active)
same,"activity change, negative = inhibition",[10],7.2% (inactive)
same,"activity, negative = inhibition",[11],-6.38% (inactive)
same,Potency,[3],> 9.22 µM (inactive)
same,Potency,[4],> 46 µM (inactive)
same,outcome,[5],inactive
same,Potency,[12],inactive
same,Potency,[15],inactive
same,"activity change, negative = inhibition",[6],8.82% (inactive)
same,max response,[6]; [19],20.3%
same,max response,[6]; [20],27.4%
same,Potency,[7],inactive
same,Potency,[13],inactive
same,Potency,[8],inactive
same,Potency,[9],inactive
O=c1c(-c2ccc(F)cc2)nc2cnc(N3CCNCC3)nc2n1C1CC1,Potency,[1],> 11.4 µM (inactive)
same,Potency,[14],2.51 µM (active)
same,Potency,[3],> 9.22 µM (inactive)
same,Potency,[4],> 46 µM (inactive)
same,outcome,[5],inactive
same,Potency,[12],inactive
same,Potency,[15],inactive
same,Potency,[16],2.51 µM (active)
same,"activity change, negative = inhibition",[6],2.85% (inactive)
same,max response,[6]; [19],26.5%
same,max response,[6]; [20],28.4%
same,Potency,[7],inactive
same,Potency,[13],inactive
same,Potency,[8],inactive
same,Potency,[9],inactive
Fc1ccc(Nc2ncncc2-c2ccoc2)cc1,Potency,[1],> 11.4 µM (inactive)
same,"activity change, negative = inhibition",[2],-7.98% (inactive)
same,Potency,[14],0.316 µM (active)
same,"activity change, negative = inhibition",[10],2.9% (inactive)
same,"activity, negative = inhibition",[11],4.97% (inactive)
same,Potency,[3],> 46 µM (inactive)
same,Potency,[4],> 46 µM (inactive)
same,outcome,[5],inactive
same,Potency,[17],0.501 µM (active)
same,Potency,[15],inactive
same,"activity change, negative = inhibition",[6],4.26% (inactive)
same,max response,[6]; [19],9.18%
same,max response,[6]; [20],12.6%
same,Potency,[13],5.01 µM (active)
same,Potency,[8],inactive
same,Potency,[9],inactive
N#Cc1cccc(-c2cncnc2NCc2cccs2)c1,Potency,[1],> 11.4 µM (inactive)
same,"activity change, negative = inhibition",[2],-2.15% (inactive)
same,Potency,[14],1.58 µM (active)
same,"activity change, negative = inhibition",[10],-0.972% (inactive)
same,"activity, negative = inhibition",[11],3.27% (inactive)
same,Potency,[3],> 46 µM (inactive)
same,Potency,[4],> 46 µM (inactive)
same,outcome,[5],inactive
same,Potency,[15],inactive
same,Potency,[18],7.94 µM (active)
same,"activity change, negative = inhibition",[6],6.17% (inactive)
same,max response,[6]; [19],15.7%
same,max response,[6]; [20],18.5%
same,Potency,[13],inactive
same,Potency,[8],inactive
same,Potency,[9],inactive

# — PubChem BioAssay (NCATS)
